Potency data for 49 compounds are collected here from PubChem BioAssay AID602292 (National Center for Advancing Translational Sciences (NCATS), 2012).

Hit rate of the full screen: of about 1,300 compounds, about 380 (29%) were called active. Another 37% or so got no clear call; they are omitted. Calls follow the shape of the dose curve; as a rule, active = well fitted inhibition curve with a large enough effect; inconclusive = small, poorly fitted or top-dose-only effect; inactive = flat fitted curve, though single readings scatter. The list shows a part of the results. A call without a number means that no potency is given here.
Potency is read from the fitted curve at half-maximal effect.

Chain of Thyrotropin receptor (Homo sapiens) (P16473 whole entry, looked up): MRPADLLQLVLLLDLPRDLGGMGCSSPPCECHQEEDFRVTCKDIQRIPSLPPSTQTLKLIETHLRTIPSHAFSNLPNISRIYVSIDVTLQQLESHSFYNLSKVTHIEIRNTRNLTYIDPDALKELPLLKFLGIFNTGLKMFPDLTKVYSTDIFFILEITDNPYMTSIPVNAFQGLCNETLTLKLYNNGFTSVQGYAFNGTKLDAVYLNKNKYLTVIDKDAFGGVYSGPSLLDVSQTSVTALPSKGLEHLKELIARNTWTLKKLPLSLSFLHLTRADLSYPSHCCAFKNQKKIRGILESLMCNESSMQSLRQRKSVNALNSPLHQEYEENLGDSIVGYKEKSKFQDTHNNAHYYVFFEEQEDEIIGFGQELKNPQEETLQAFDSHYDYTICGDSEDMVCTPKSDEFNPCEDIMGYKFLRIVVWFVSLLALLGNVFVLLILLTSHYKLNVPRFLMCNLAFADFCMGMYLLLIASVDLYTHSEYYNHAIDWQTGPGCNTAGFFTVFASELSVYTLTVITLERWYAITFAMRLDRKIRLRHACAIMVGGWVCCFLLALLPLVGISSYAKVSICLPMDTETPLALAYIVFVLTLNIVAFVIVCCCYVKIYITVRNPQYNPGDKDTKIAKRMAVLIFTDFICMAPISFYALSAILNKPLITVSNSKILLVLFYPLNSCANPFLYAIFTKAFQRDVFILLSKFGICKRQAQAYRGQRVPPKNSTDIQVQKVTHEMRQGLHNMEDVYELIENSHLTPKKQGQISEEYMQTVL

The target in the assay is Thyrotropin receptor (Homo sapiens) (UniProt P16473). Put plainly: qHTS for antagonists of the Thyroid Stimulation Hormone Receptor: Hit Validation in Primary Screen. Also: nearly all actives have a fitted effect of over 80% in size. The note with it: TSHR-expressing cells, cAMP antagonist mode; series mostly up to 58 µM. From the text:
The thyroid-stimulating hormone receptor (TSHR) is a member of the 7 trans-membrane-spanning receptor (7TMR) family of cell surface receptors. TSHR-mediated hyperthyroidism is important in thyroid pathology. The development of small molecule antagonists of TSHR may lead to therapeutic approaches for TSHR-mediated hyperthyroidism caused by constitutively activating mutations or stimulating auto-antibodies associated with Graves' disease. Graves' disease is the leading cause of hyperthyroidism and is caused by autoantibodies that stimulate TSHR (TsAbs) causing thyroid growth and unregulated overproduction of thyroid hormones and existing treatments have liabilities (agranulocytosis). In addition, TSHRs are known to be expressed in multiple extrathyroidal tissues including bone, brain, kidney, testis, fat and cells of the immune system but the role of the TSHR in these tissues is not clear. Therefore, TSHR antagonists/inverse agonists could be used as probes of extrathyroidal TSHR function. Finally, TSHR inverse agonists, which are a subclass of antagonists that inhibit agonist-independent (or basal or constitutive) TSHR signaling, could be used to inhibit TSH-independent signaling in patients with recurrent or metastatic thyroid cancer who are receiving thyroid hormone to suppress TSH.
In collaboration between scientist from the NCGC and the NIDDK, a miniaturized HTRF high-throughput screen was developed. It's a cell based assay, where an anti cAMP antibody contains a fluorescent cryptate tag (excitation 337 nm; emission 620 nm) and the acceptor is cAMP-d2 (excitation 620 nm; emission 665 nm). When antibody and cAMP-d2 interact and are excited by a 337 nm light, a FRET occurs resulting in emission at 665 nm. The assay is competition between cAMP-d2 and cAMP (from the cell lysate). The homogeneous protocol allows for one step dispense after stimulation that is automation friendly. This is a hit validation assay using the primary screen format.
NIH Chemical Genomics Center [NCGC]
NIH Molecular Libraries Probe Centers Network [MLPCN]
Assay Provider: Marvin Gershengorn, NIDDK
1. 3ul of 200 TSHR freshly harvested cells/well are dispensed into a 1536 TC-treated white solid bottom plate.
2. Through pintool addition, 23nl of compounds and control in 100% DMSO are added to the plate.
3. Then 1ul of EC80 TSH (4nM final) is added to the plate.
4. Assay is incubated at 37 deg C for 2 hours.
5. 2ul of cAMP antibody diluted 1:20 in lysis buffer is added.
6. Immediately following, 2ul of d2 diluted 1:20 in HBSS is added seperately.
7. The assay is incubated for 30 minutes at ambient room temperature.
8. The result is obtained by using a ViewLux read-out with HTRF settings.
Consider `Cc1ccc(S(=O)(=O)NC(=O)Nc2ccc(N(C)C)cc2)cc1`, for which the Potency is 30.1 µM (active). The result for `COc1ccc(/C=C/C(=O)Nc2nc(C)cc(C)n2)cc1OC` reads “inactive”. The result for `Cc1ccc(S(=O)(=O)N(CC(=O)NCc2ccccn2)c2ccc(Cl)cc2)cc1` reads “inactive”; that for `Nc1nc(SCC(=O)NCC2CCCO2)[nH]c(=O)c1NC(=O)c1ccc(F)c(F)c1` (centres undefined), “inactive”; that for `Nc1nc2nc(-c3ccccc3)cc(C(F)(F)F)c2s1`, “inactive”. With `COc1ccc(S(=O)(=O)NCCc2cn3nc(C)c(C)nc3n2)cc1F`, the Potency entry is “inactive”.

With `COc1cc(NC(=O)c2cc3ccccc3cc2O)c(OC)cc1Cl`, the Potency was 10.7 µM (active). The result for `Cc1ccc(Sc2ncccc2NC(=O)c2ccccc2Cl)cc1` reads “inactive”. For `COc1cccc(NC(=O)Nc2nc(-c3ccc(OC)c(OC)c3)cs2)c1`, the Potency was 15.1 µM (active). The figure for `COc1ccc(-c2sc3ccc(N4CCOCC4)cc3c2C#CCO)cc1` is 19 µM (active); for `Cc1nn(Cc2ccccc2)c(C)c1NC(=O)c1noc2c1CCc1ccccc1-2` it is 37.9 µM (active). Turning to `Cc1ccc(CCC(=O)NCc2ccccc2)o1`, the Potency result is “inactive”. The figure for `Cc1cc(C(=O)CCl)c(C)n1CCc1ccccc1` is 30.1 µM (active); for `O=S(=O)(Nc1ccc(O)c(Sc2nc3ccccc3s2)c1)c1cccc2ccccc12` it is 37.9 µM (active); for `Cc1ccc(OCc2nnc(NC(=O)c3cccnc3)s2)cc1` it is “inactive”.

In the case of `Cc1cc(C)cc(C(=O)NC(CC(N)=O)c2ccc(NCCN3CCCC3)c([N+](=O)[O-])c2)c1` (centres undefined), the Potency result is “inactive”. Take `CS(=O)(=O)Cc1ccc(C(=O)Nc2cccc(-c3nc4ccccc4[nH]3)c2)cc1`: the Potency result is “inactive”.

As to `O=C1c2cccc3c(O)ccc(c23)C(=O)N1c1ccc(Cl)cc1`, the Potency was 30.1 µM (active). Turning to `CS(=O)(=O)c1ncc(Cl)c(C(=O)Nc2ccc3ccccc3c2)n1`, the Potency was 30.1 µM (active).

For `COc1ccccc1C1CCN(c2cc(O)ccc2[N+](=O)[O-])CC1`, the Potency was 37.9 µM (active). Turning to `COC(CNC(=O)c1cn(C)c2ccc(S(=O)(=O)N3CCOCC3)cc2c1=O)OC`, the Potency result is “inactive”. In the case of `CC(C)Cc1nc2oc3c(Cl)ncnc3c2c2c1CCC2`, the Potency was 23.9 µM (active). The result for `O=c1[nH]c(=S)[nH]c2c1CN(Cc1ccc(F)cc1)CC2` reads “inactive”. Consider `O=C(N/N=C/c1ccc[nH]1)c1sc2ccccc2c1Cl`, for which the Potency entry is “inactive”. Regarding `CC(=O)Oc1c(C)cc(Cl)cc1C(=O)Nc1ccc([N+](=O)[O-])cc1Cl`, the Potency is 0.478 µM (active). The entry for `Cc1cccc(CC(=O)NCC(=O)NCc2cc(=O)n(C)c(=O)n2C)c1` is “inactive”; for `CC1=NN(C(N)=S)C(=O)C1N=Nc1ccc(Cl)cc1Cl` (centres undefined) it is 30.1 µM (active); for `COc1ccc(CNCc2cc(C)c(OC)cc2C)c(OC)c1` it is “inactive”. Regarding `COc1ccc(Nc2ccc([N+](=O)[O-])c3nonc23)c(OC)c1`, the Potency entry was “inactive”. The figure for `Cc1ccc(C(=O)N2c3ccccc3N(Cc3ccccc3)C(=O)C2(C)C)cc1` is 16.9 µM (active); for `COc1ccc(-c2nc(CS(=O)CC(=O)NCc3ccccc3)c(C)o2)cc1OC` (centres undefined) it is “inactive”; for `CCN(c1ccccc1)S(=O)(=O)c1ccc(NCC2COc3ccccc3O2)nc1` (centres undefined) it is “inactive”.

`Cc1ccc(CCNC(=O)C2CCN(S(=O)(=O)c3cccc4cccnc34)CC2)cc1`: the Potency result was “inactive”.

As for `CCOc1ccc(N(CC(=O)NCc2ccc(F)cc2)C(=O)CCC(=O)Nc2nccs2)cc1`, the Potency result is “inactive”. Regarding `Cc1cc(=O)[nH]c(SCC(=O)Nc2ccc(Br)cc2)c1C#N`, the Potency is 7.57 µM (active).

Consider `COC(=O)c1ccc(COc2cc(O)c3c(c2)OC(C)(C)CC3=O)cc1`, for which the Potency was 30.1 µM (active). As for `CC(C)CC(=O)NC(NC(=S)Nc1sc2c(c1C#N)CCCC2)C(Cl)(Cl)Cl` (centres undefined), the Potency is 23.9 µM (active). `CN(C)/C=C(/C(=O)c1ccc(Cl)cc1)S(=O)(=O)c1ccc(Cl)cc1`: the Potency result was “inactive”.

Take `COc1ccc(/C=C/C(=O)N2CCN(C)CC2)cc1OC`: the Potency entry is “inactive”. Turning to `CC(=O)N1c2ccc(S(=O)(=O)NCCC(=O)Nc3cccc(Cl)c3)cc2CC1C` (centres undefined), the Potency entry is “inactive”. The result for `O=S(=O)(Nc1cccc(-n2cnnn2)c1)c1ccccc1C(F)(F)F` reads “inactive”; that for `Cc1cc(C#N)c(SCC(N)=O)nc1-c1ccc(F)cc1`, “inactive”. The figure for `CC1CCCCN1C(=O)CSCC(=O)Nc1nc(-c2cccs2)cs1` (centres undefined) is 30.1 µM (active).

Take `CC(=O)c1ccc(S(=O)(=O)N2CCN(CCOc3ccc(Br)cc3)CC2)cc1`: the Potency was 30.1 µM (active).

As to `C/C(=N\NC(=O)c1cccc(Cl)c1)C1C(=O)c2ccccc2C1=O`, the Potency is 12 µM (active). The entry for `COc1ccc(-n2c(SCC(=O)Nc3cc(C)on3)nc3c(c2=O)SCC3)cc1OC` is “inactive”; for `CC(=O)c1cccc(NC(=O)CCCSc2ccccc2)c1` it is “inactive”. For `COc1ccc(NC(=O)Cc2nc3ccccc3[nH]2)cc1`, the Potency entry was “inactive”.

On to `Cn1c(N)c(Sc2ccccc2[N+](=O)[O-])c(=O)n(C)c1=O`, for which the Potency result was “inactive”.
